# Records with an inconclusive call do not appear. Entries that show only a call come without a potency. Calls of active or inactive are those of the source. Unless noted, the call rests on the fitted dose curve; in most records, active means well fitted curve in the direction sought with a large enough effect; inconclusive means small, poorly fitted or top-dose-only effect, or another doubt; inactive means no such curve, though single readings can be large; an effect the other way counts as inactive or inconclusive.
# Columns and labels:
# [1] = U-118MG Cancer Cell Toxicity qHTS against the NCATS CANVASS Library (AID 1347351)
# Procedure, shortened: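 Following a 4 h pre-incubation of 1000 seeded cells, compounds were pinned in an 11-pnt dilution series and left for 72 h; viability then came from CellTiter-Glo.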
# [2] = UWB1.289-WTBRCA1 Cancer Cell Toxicity qHTS against the NCATS CANVASS Library (AID 1347354)
# Procedure, shortened: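 Using an ATP-based luminescent reagent after three days of treatment, toxicity is scored across an eleven-concentration range in wells holding 1000 cells each.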
# [3] = KB-3-1 Cancer Cell Toxicity qHTS against the NCATS CANVASS Library (AID 1347366); further: nearly all actives have a fitted effect of over 75% in size; further: potency means the concentration at half of the fitted maximal effect
# Procedure, shortened: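 Cytotoxicity toward KB-3-1 cells (500/well, DMEM + 10% FBS) was scored by CellTiter-Glo luminescence following 72 hr exposure at 37C, with bortezomib titrated as control.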
# [4] = Secretion counterscreen for inhibitors of the SERCaMP assay screened against the NCATS CANVASS Library (AID 1347390);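 further: light from luciferase secreted into medium read as a measure of general secretion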; further: potency means the concentration at half of the fitted maximal effect
# Procedure, shortened: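 Natural products are titrated in an 11-point series up to 77 uM onto SH-SY5Y-GLuc STOP cells for 20 h. Secreted reporter activity is measured as coelenterazine-driven luminescence, with Brefeldin A on each plate.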
# [5] = Vero-766 cells viability qHTS against the NCATS CANVASS Library: Counterscreen for Zika virus inhibition assay (AID 1347394); further: nearly all actives have a fitted effect of over 60% in size; further: potency means the concentration at half of the fitted maximal effect
# Procedure, shortened: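 Counterscreen for toxicity: Vero 766 cells exposed 72 h to an 11-point compound series, viability by CellTiter-Glo.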
# [6] = Viability qHTS for inhibitors of the SERCaMP assay screened against the NCATS CANVASS Library (AID 1347400); further: nearly all actives have a fitted effect of over 70% in size; further: potency means the concentration at half of the fitted maximal effect
# Procedure, shortened: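 Measures loss of viability in SERCaMP reporter SH-SY5Y cells treated for 48 h with compounds; luminescent ATP detection by CellTiter-Glo.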
# [7] = Redox Reaction Profiling qHTS: Assay Interference Panel against the NCATS CANVASS Library (AID 1347401); further: potency means the concentration at half of the fitted maximal effect
# Procedure, shortened: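 Quantitative HTS over an 11-point series was run in HEPES pH 7.3 with 50 mM NaCl, 200 uM DTT and 5 uM resazurin. Initial and 15-min resorufin fluorescence readings were taken.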
# [8] = target: Cytochrome P450 3A4 (Homo sapiens) (UniProt P08684); assay: qHTS Assay for Activators of Cytochrome P450 3A4 (AID 885); further: nearly all actives have a fitted effect of over 65% in size
# Procedure, shortened: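 Activators are scored by enhanced luminescence from CYP3A4 conversion of luciferin-PPXE (25uM, equal to KM) to luciferin, after 60 min at RT with an NADPH-regenerating system.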
# [9] = Confirmation and Secondary Assay for Modulators of Hemoglobin Beta Chain Splicing at IVS2 654 locus (AID 910);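 further: per-well total GFP intensity by laser scanning cytometry after 2-day treatment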
# Procedure, shortened: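 HeLa cells stably carrying EGFP interrupted by mutant beta-globin IVS2-654 intron (CMV-driven) were treated with compound for 2 days at 37C; corrected splicing was scored as total peak GFP intensity per well (488 nm excitation, 500-520 nm emission).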
# [10] = Confirmation and Secondary Assay for Modulators of Hemoglobin Beta Chain Splicing at IVS2 705 locus (AID 930);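 further: HeLa cells stably expressing the EGFP-705 splicing reporter; GFP fluorescence per well restored by corrected splicing of the IVS2-705 intron in EGFP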
# Procedure, shortened: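 Assay measures total GFP intensity per well in HeLa EGFP-705 cells after 2 days with compound; mis-splicing normally truncates EGFP, so fluorescence indicates corrected splicing.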
# [11] = Confirmatory screen NINDS Rhodamine qHTS for Zika virus inhibitors (AID 1347161); further: potency means the concentration at half of the fitted maximal effect; nearly all actives have a fitted effect of over 60% in size
# Procedure, shortened: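 qHTS dose-response: 25 nM linked protease, pH 8.0 Tris/Tween buffer, cpd titration, 15 min RT preinc, 1.5 microM Rhod110 peptide, 15 min reaction (~15% conversion), Ex480/Em540; 4-parameter Hill fit.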
# [12] = system: Zika virus NS2B-NS3 protease (linked); assay: 384 well plate NINDS AMC confirmatory qHTS for Zika virus inhibitors (AID 1347163); further: potency means the concentration at half of the fitted maximal effect; nearly all actives have a fitted effect of over 50% in size
# Procedure, shortened: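 Enzyme (5, 30 or 60 nM final) first met test compounds for ~15 min. The AMC-tagged peptide Ac-VKTGKR-AMC followed at 30 microM. Fluorescence was then recorded at 25 min and scaled against no-enzyme and no-inhibitor wells.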
# [13] = system: Zika virus NS2B-NS3 protease (linked construct); assay: 384 well plate NINDS Rhodamine confirmatory qHTS for Zika virus inhibitors (AID 1347164); further: potency means the concentration at half of the fitted maximal effect; nearly all actives have a fitted effect of over 65% in size
# Procedure, shortened: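 Cleavage of Ac-LKRR-Rhodamine 110 (10 microM final) by linked protease (final 5, 30 or 60 nM) was followed as fluorescence at 485/538 nm after 25 min, room temperature, dark. Compounds preincubated ~15 min.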
# [14] = G06 Cancer Cell Toxicity qHTS against the NCATS CANVASS Library (AID 1347368); further: nearly all actives have a fitted effect of over 60% in size; further: potency means the concentration at half of the fitted maximal effect
# Procedure, shortened: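 Quantitative HTS in G06 cells (dog glioma): 72 hr treatment, 11 concentrations, then ATP-based luminescent viability readout; bortezomib 0.1 nM–4.6 uM final as reference.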
# [15] = system: Zika virus NS2B-NS3 protease (linked construct); assay: Primary screen NINDS Rhodamine qHTS for Zika virus inhibitors (AID 1347160); further: nearly all actives have a fitted effect of over 55% in size; further: potency means the concentration at half of the fitted maximal effect
# Procedure, shortened: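 Enzyme (25 nM, linked NS2B-NS3) was preincubated 15 min with compound in 10 mM Tris-HCl pH 8.0, 0.01% Tween 20. Rhodamine110 substrate (1.5 microM) was then added and fluorescence read at start and after 15 min.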
# [16] = qHTS drug screen for cell cycle checkpoint inhibitors in PARPi-resistant BRCA-mutant ovarian cancer cell lines. (AID 1963452; calls by dose curve); details: PEO1/OlaR viability, CellTiter-Glo luminescence, 96 h, stronger effect = lower value
# Procedure, shortened: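 PEO1, PEO4 and PEO1/OlaR ovarian cancer cells, 600 per well, exposed 96 h at 37C to a dilution series. Viability read by CellTiter-Glo luminescence, normalized to DMSO and empty wells; activity summarized as Z-AUC.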
# [17] = qHTS Assay for Lipid Storage Modulators (AID 1519; calls by dose curve); details: Drosophila S3 cells, BODIPY lipid droplet/cell ratio, laser cytometry, cells loaded with oleic acid
# Procedure, shortened: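 Cells seeded at 5,000 per well were treated with compounds over a concentration series and loaded with oleic acid (400 uM, as added). Lipid droplet fluorescence (488 nm excitation, 500-530 nm channel) was read by laser-scanning cytometry and normalized to 20 uM Triacsin C.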
# Chain of Cytochrome P450 3A4 (Homo sapiens) (P08684 whole entry, looked up): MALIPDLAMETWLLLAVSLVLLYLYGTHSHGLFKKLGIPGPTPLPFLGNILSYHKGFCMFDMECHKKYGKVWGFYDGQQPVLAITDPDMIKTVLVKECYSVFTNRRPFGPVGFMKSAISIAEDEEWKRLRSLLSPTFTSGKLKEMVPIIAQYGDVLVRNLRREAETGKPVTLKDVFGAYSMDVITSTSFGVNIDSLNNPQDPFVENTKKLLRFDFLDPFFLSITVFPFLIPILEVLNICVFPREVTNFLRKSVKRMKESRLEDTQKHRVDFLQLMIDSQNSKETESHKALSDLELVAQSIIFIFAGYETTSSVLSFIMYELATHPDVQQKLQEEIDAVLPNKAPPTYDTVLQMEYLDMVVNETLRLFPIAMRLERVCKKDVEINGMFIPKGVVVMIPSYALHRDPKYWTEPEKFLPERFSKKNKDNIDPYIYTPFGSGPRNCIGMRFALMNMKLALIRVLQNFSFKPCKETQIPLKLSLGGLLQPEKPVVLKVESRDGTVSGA
structure (smiles),measurement,setting,value
CN1CC[C@@]2([C@@]34CCN(C)[C@@H]3Nc3ccccc34)c3ccccc3N[C@@H]12,Potency,[1],inactive
same,Potency,[2],inactive
same,Potency,[3],inactive
same,Potency,[4],inactive
same,Potency,[5],inactive
same,Potency,[6],inactive
same,Potency,[7],inactive
CC(C)=CCc1c2c(c3occ(-c4ccc(O)c(O)c4)c(=O)c3c1O)C=CC(C)(C)O2,Potency,[8],inactive
same,outcome,[9],inactive
same,outcome,[10],inactive
same,Potency,[11],12.4 µM (active)
same,Potency,[12],7.08 µM (active)
same,Potency,[13],7.94 µM (active)
CN1CC[C@]23c4ccccc4N[C@H]1[C@]21CCN(C)[C@H]3Nc2ccccc21,Potency,[1],inactive
same,Potency,[2],inactive
same,Potency,[3],inactive
same,Potency,[14],inactive
same,Potency,[4],inactive
same,Potency,[5],inactive
same,Potency,[6],inactive
same,Potency,[7],inactive
CCC(=O)N[C@@H](C[C@H](C)C(Cl)(Cl)Cl)C(=O)N1C(=O)C=C(OC)[C@@H]1C[C@H](C)CCl,Potency,[15],inactive
same,Potency,[3],inactive
same,Potency,[14],inactive
same,Potency,[4],inactive
same,Potency,[6],inactive
C/C1=C/[C@@H](C)[C@H](O)[C@@H](O)/C=C/CC/C=C/C(=O)O[C@@H]1[C@H](C)C(=O)/C=C/CC1CC(=O)NC(=O)C1,Potency,[15],inactive
same,Potency,[2],inactive
same,Potency,[5],inactive
CO/C=C/C(=O)c1cc2cnc3c(N)cc(=NC(=O)C(C)C)c([nH]1)c23,Potency,[15],17.5 µM (active)
same,Potency,[3],0.59 µM (active)
same,Potency,[4],1.72 µM (active)
same,Potency,[5],0.524 µM (active)
same,Potency,[6],0.381 µM (active)
same,Potency,[7],inactive
C/C=C1/CN2C3CC1C1C=CC(=O)N4c5ccccc5[C@@]3(C[C@@H]2C2=C[C@H]3C5CC6N(CC[C@@]67c6ccccc6N(C2=O)[C@@H]37)C/C5=C/C)[C@H]14 (stereo not given in full),Potency,[15],15.6 µM (active)
same,Potency,[3],10.5 µM (active)
same,Potency,[14],7.43 µM (active)
same,Potency,[4],34.3 µM (active)
same,Potency,[7],inactive
C[C@@]12C[C@@H](C[C@@H]3C(=O)O[C@@H](c4ccoc4)[C@H](OC(=O)c4ccccc4)[C@@H]31)OC2=O,Potency,[1],inactive
same,Potency,[2],inactive
same,Potency,[3],inactive
same,Potency,[14],inactive
same,Potency,[4],inactive
same,Potency,[7],inactive
CCCc1c2c([nH]c(=O)c1C)C(=O)c1[nH]c(=O)c(C)c(CCC)c1C2=O,Potency,[15],34.9 µM (active)
same,Potency,[3],inactive
same,Potency,[4],inactive
same,Potency,[5],inactive
same,Potency,[6],inactive
same,Potency,[7],0.857 µM (active)
O=C1CC(c2ccc(O)cc2)Oc2cc(O)cc(O)c21 (stereo not given),Potency,[8],inactive
same,outcome,[9],inactive
same,outcome,[10],inactive
same,Potency,[1],inactive
same,Potency,[2],inactive
same,Potency,[3],inactive
same,Potency,[14],inactive
same,Potency,[4],inactive
same,Potency,[6],inactive
same,Potency,[7],inactive
O=Cc1ccc2n1C[C@]1(OC2)O[C@H](CO)[C@@H](O)[C@@H]1O,Potency,[1],inactive
same,Potency,[2],inactive
same,Potency,[3],inactive
same,Potency,[4],inactive
same,Potency,[5],inactive
same,Potency,[6],inactive
same,Potency,[7],inactive
Cc1cc(O)cc2c1C(=O)c1c(O)cc(O)cc1C2=O,Potency,[1],inactive
same,Potency,[2],inactive
same,Potency,[3],inactive
same,Potency,[14],inactive
same,Potency,[4],inactive
same,Potency,[5],inactive
same,Potency,[6],inactive
COc1cc(C(=O)O)ccc1NC(=O)[C@@H]1N[C@@H](CC(C)(C)C)[C@](C#N)(c2ccc(Cl)cc2F)[C@H]1c1cccc(Cl)c1F,Potency,[12],31.6 µM (active)
same,Potency,[13],5.62 µM (active)
same,Z-AUC,[16],2.81 (inactive)
same,Z-AUC,[16]; measured here: PEO1 parental Z-AUC,1.51
same,Z-AUC,[16]; measured here: PEO4 Z-AUC,1.24
CC1COC2=C1C(=O)C(=O)c1c2ccc2c1CCCC2(C)C (stereo not given),outcome,[9],inactive
same,outcome,[10],inactive
same,"activity change, negative = inhibition",[17]; at 57.5 µM (top of the series),2.92% (inactive)
same,max response,[17]; measured here: cell count channel max response,-7.49%
same,max response,[17]; measured here: lipid channel max response,-5.49%
same,Potency,[13],79.4 µM (active)
CC1=C2CC[C@]3(C)[C@H](CC=C4[C@@H]5CC(C)(C)CC[C@@H]5C(=O)[C@H](O)[C@]43C)[C@@]2(C)C=C(O)C1=O,Potency,[15],39.2 µM (active)
same,Potency,[14],inactive
same,Potency,[4],inactive
same,Potency,[6],inactive
same,Potency,[7],inactive
C/C(=C\[C@@H](C)CC/C=C/CC/C=C/C(=O)O)[C@@H](O)[C@H](C)C(=O)CCCC1CC(=O)NC(=O)C1,Potency,[1],inactive
same,Potency,[2],inactive
same,Potency,[3],inactive
same,Potency,[14],inactive
same,Potency,[5],inactive
Oc1ccc(C2Oc3cc(O)c4c(c3[C@@H]2c2cc(O)cc(O)c2)[C@H]2C(c3ccc(O)cc3)c3c(O)cc5c(c3[C@H]2C4c2ccc(O)cc2)[C@H](c2cc(O)cc(O)c2)C(c2ccc(O)cc2)O5)cc1 (stereo not given in full),Potency,[15],15.6 µM (active)
same,Potency,[6],inactive
COC(=O)c1cc2cc3c(c(O)c2c(=O)o1)OC1(CC3)CC2=C(O1)C(=O)c1c(O)c(OC)cc(OC)c1C2=O (stereo not given),Potency,[15],2.47 µM (active)
same,Potency,[5],26.3 µM (active)
C[C@@H]1CC[C@]2(C(=O)O)CC[C@]3(C)C(=C2[C@H]1C)CC[C@@H]1[C@@]2(C)CC[C@H](O)C(C)(C)[C@@H]2CC[C@]13C,Potency,[15],34.9 µM (active)
same,Potency,[3],inactive
same,Potency,[14],inactive
same,Potency,[7],inactive
